The values that follow come from PubChem BioAssay.

Structures are written as SMILES. Values without a mark were called inactive. Active and inactive are the calls of the source. Unless noted, the rule behind the calls is not given here.

One test is described as follows: Pseudomonas biofilm growth suppression – PAO1 strain, BacTiter-Glo luminescence, LB-PBS, primary screen (AID 1144). Conditions: P. aeruginosa PAO1 biofilm, 12 h, higher = more signal.
Turning to `C#CCCCON=C1C[C@@H](O)[C@@H](O)[C@@H]2[C@@H]3C(=O)N(C4CCCCC4)C(=O)[C@@H]3CC[C@@H]12`, the z-score was -0.356.
With `COC(=O)[C@H](CCSC)NC(=O)CC=C[C@@H](C)CO`, the z-score is -0.449.
As to `CCc1cc2c(nc1CC)CCN(CCC(C)=NO[C@@H]1O[C@H](COC(C)=O)[C@@H](OC(C)=O)[C@H](OC(C)=O)[C@H]1OC(C)=O)C2`, the z-score was -1.19.
In the case of `CO[C@H]1COC(=O)[C@H](C)COC(=O)[C@H](C)NC(=O)CC=C[C@H]1C`, the z-score was 0.598.
For `COC(=O)[C@H](C)NC(=O)CCC1CC(OC(=O)NCc2ccc3c(c2)OCO3)CC2(CCCC(COC(=O)NCCCN3CCCC3=O)O2)O1` (stereo not given in full), the z-score was -0.202.
On to `COc1ccc(COC(=O)NN=C2C[C@@H](O)[C@@H](O)[C@@H]3[C@@H]4C(=O)N(C[C@@H]5CCCO5)C(=O)[C@@H]4CC[C@@H]23)cc1`, for which the z-score is 1.2.
Regarding `COc1ccc(COC(=O)NN=C2C[C@@H](O)[C@@H](O)[C@@H]3[C@@H]4C(=O)N(C(C)(C)C)C(=O)[C@@H]4CC[C@@H]23)cc1`, the z-score is 0.224.
Regarding `CCOC(=O)[C@H](CC(C)C)NC(=O)CCC1CC(OC(=O)NCc2ccc3c(c2)OCO3)CC2(CCCC(COC(=O)NCc3ccccc3)O2)O1` (stereo not given in full), the z-score is 0.0377.
Consider `CC(C)[C@H](NC(=O)OC(C)(C)C)[C@@H](O)CC(=O)C(C)(C)C`, for which the z-score is -1.09.

The next test can be described thus: basal CRE-LacZ reporter activity in PC12 – cell-based, unstimulated, primary screen (AID 1145). The settings on record: no forskolin, luminescence, 4.5 h, higher = more signal, called active from +8 up or from −8 down.
Consider `CO[C@H]1COC(=O)[C@H](CCSC)NC(=O)CC=C[C@@H](C)[C@H](OC)COC(=O)[C@@H](OCc2ccccc2)C=C[C@@H]1C`, for which the z-score is -0.0638.
On to `COC(=O)[C@H](C)NC(=O)CCC1CC(OC(=O)NCCc2ccc(F)cc2)CC2(CCCC(COC(=O)NCCc3ccccc3OC)O2)O1` (stereo not given in full), for which the z-score was 0.559.
Take `CC(C)CN1CCc2nc(-c3ccccc3)c3c(c2C1)CO[C@@H](C)C3`: the z-score was 9.42 (active).
For `CC(C)[C@@H](OCc1ccccc1)[C@H](C)CON=C1[C@H]2CCn3c(=O)n(-c4ccccc4)c(=O)n3[C@H]2[C@H](O)[C@@H]2O[C@H]12`, the z-score was -0.408.
The same measure, in the same setting: with `CON=C(C)CCN1CCc2nc(-c3ccccc3)c(-c3ccccc3)cc2C1` the figure was 2.22.
For `COc1ccc(OC[C@H]2CN3[C@@H](CC[C@@H](C)[C@@H]3c3ccc(Br)cc3)C(=O)O2)cc1`, the z-score was 2.62.
The same measure, in the same setting: with `O=C(NN=C1C[C@@H](O)[C@@H](O)[C@@H]2[C@@H]3C(=O)N(c4ccc(F)cc4F)C(=O)[C@@H]3CC[C@H]12)OCc1ccccc1` the figure was -0.299; with `COC(=O)[C@H](C)NC(=O)CCC1CC(OC(=O)NCc2cccc3ccccc23)CC2(CCCC(COC(=O)NCc3ccccc3)O2)O1` (stereo not given in full), -0.437.
In the case of `O=C1C2=CC[C@H]3C(=O)N(C4CCCCC4)C(=O)[C@H]3[C@H]2[C@H](O)[C@@H]2O[C@H]12`, the z-score is 17.1 (active).
The same measure, in the same setting: with `C#CCCCON=C1C[C@@H](O)[C@@H](O)[C@@H]2[C@@H]3C(=O)N(C[C@@H]4CCCO4)C(=O)[C@@H]3CC[C@H]12` the figure was -0.564; with `O=C1[C@H]2CCn3c(=O)n(-c4ccccc4)c(=O)n3[C@H]2[C@H](O)[C@@H]2O[C@H]12`, -0.0164; with `CC(=O)OC[C@H]1O[C@H](CC=NOCC[C@@H]2C=C[C@H](OC(C)=O)[C@@H](COC(C)=O)O2)C=C[C@@H]1OC(C)=O`, 0.848.
Consider `CCCNC(=O)OC[C@H]1O[C@H](CCON=C[C@@H](C)[C@H](OCc2ccccc2)C(C)C)C=C[C@@H]1Oc1ccc(OC)cc1`, for which the z-score is 1.28.
The same measure, in the same setting: with `CC(CCC(=O)OC[C@H]1O[C@H](C#Cc2ccccc2)C=C[C@@H]1Oc1ccc(C)cc1)=NOC(C)CN1CCCCc2nc(C)c(C)cc21` (stereo not given in full) the figure was -0.561; with `CCN1C(=O)[C@H]2[C@H]3[C@H](O)[C@H](O)CC(=NNC(=O)OCc4ccccc4)[C@H]3CC[C@H]2C1=O`, -0.119.
On to `CO[C@@H](C(C)C)[C@@H](C)C1OC(=O)CC1O` (stereo not given in full), for which the z-score was -0.0673.
`CC(C)=NOC(C)CN1CCCc2nc(C)c(C)cc21` (stereo not given): the z-score was 0.0757.
For the compound `CO[C@@H]1[C@H](O)CO[C@H]1C=Cc1ccccc1`, the z-score was -0.164.
Take `COc1ccc(O[C@H]2C=C[C@@H](C#Cc3ccccc3)O[C@@H]2CO)cc1`: the z-score is 0.653.
Consider `CC(CCC(=O)OC[C@H]1O[C@H](C#Cc2ccccc2)C=C[C@@H]1Oc1ccc(C)cc1)=NOC[C@@H](C)[C@H](OCc1ccccc1)C(C)C`, for which the z-score is -0.399.
Same read-out and setting: for `CC(CCN1CCc2nc(-c3ccccc3)c(-c3ccccc3)cc2C1)=NOC(C)CN1CCCc2nc(C)c(C)cc21` (stereo not given) the value was 0.894; for `CCOC(=O)[C@H](CC(C)C)NC(=O)CCC1CC(OC(=O)NCc2ccc3c(c2)OCO3)CC2(CCCC(COC(=O)NCCc3ccc(Cl)cc3)O2)O1` (stereo not given in full), 0.737.
In the case of `CC(=O)OC[C@H]1O[C@@H](ON=C(C)CCC(=O)OC[C@H]2O[C@H](C#Cc3ccccc3)C=C[C@@H]2Oc2ccc(C)cc2)[C@H](OC(C)=O)[C@@H](OC(C)=O)[C@@H]1OC(C)=O`, the z-score was 2.19.
For the compound `CC(C)CON=C1C[C@@H](O)[C@@H](O)[C@@H]2[C@@H]3C(=O)N(c4ccc(F)cc4F)C(=O)[C@@H]3CC[C@@H]12`, the z-score is 0.151.
In the case of `CCOC(=O)CCN1C(=O)[C@H]2[C@H]3[C@H](O)[C@H](O)CC(=NO[C@@H]4O[C@H](CO)[C@@H](O)[C@H](O)[C@H]4O)[C@H]3CC[C@H]2C1=O`, the z-score was 0.241.
Consider `CCOC(=O)[C@H](Cc1ccccc1)NC(=O)CCC1CC(OC(=O)NCc2cccc3ccccc23)CC2(CCCC(COC(=O)NCCc3ccc(Cl)cc3)O2)O1` (stereo not given in full), for which the z-score was 0.563.
As to `CCN1C(=O)[C@H]2[C@H]3[C@H](O)[C@H](O)CC(=NOC[C@@H](O)COCc4ccco4)[C@H]3CC[C@H]2C1=O`, the z-score is -0.926.
As to `C#CCCCON=C1C[C@@H](O)[C@@H](O)[C@@H]2[C@@H]3C(=O)N(C4CCCCC4)C(=O)[C@@H]3CC[C@@H]12`, the z-score is 1.78.
Same read-out and setting: with `COC(=O)[C@H](CCSC)NC(=O)CC=C[C@@H](C)CO` the figure was 0.75.
Consider `CCc1cc2c(nc1CC)CCN(CCC(C)=NO[C@@H]1O[C@H](COC(C)=O)[C@@H](OC(C)=O)[C@H](OC(C)=O)[C@H]1OC(C)=O)C2`, for which the z-score is 4.05.
As to `CO[C@H]1COC(=O)[C@H](C)COC(=O)[C@H](C)NC(=O)CC=C[C@H]1C`, the z-score was 0.611.
Same read-out and setting: with `COC(=O)[C@H](C)NC(=O)CCC1CC(OC(=O)NCc2ccc3c(c2)OCO3)CC2(CCCC(COC(=O)NCCCN3CCCC3=O)O2)O1` (stereo not given in full) the figure was 0.108; with `COc1ccc(COC(=O)NN=C2C[C@@H](O)[C@@H](O)[C@@H]3[C@@H]4C(=O)N(C[C@@H]5CCCO5)C(=O)[C@@H]4CC[C@@H]23)cc1`, 0.338; with `COc1ccc(COC(=O)NN=C2C[C@@H](O)[C@@H](O)[C@@H]3[C@@H]4C(=O)N(C(C)(C)C)C(=O)[C@@H]4CC[C@@H]23)cc1`, 0.973.
For the compound `CCOC(=O)[C@H](CC(C)C)NC(=O)CCC1CC(OC(=O)NCc2ccc3c(c2)OCO3)CC2(CCCC(COC(=O)NCc3ccccc3)O2)O1` (stereo not given in full), the z-score is -0.437.
As for `CC(C)[C@H](NC(=O)OC(C)(C)C)[C@@H](O)CC(=O)C(C)(C)C`, the z-score was -0.795.
